# Most compounds without a hit are left out; they make up all but 4.1% or so of the library.
# DAX1 inh-1 – inhibitors of DAX1 repression of SF-1 activated StAR promoter | HEK293T StAR-luciferase reporter, SF-1/DAX-1 repression relief | inhibition, % at 6.8 µM | 370,000 tested, 1.1% active;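 active means inhibition above the mean over all tested compounds plus 3 SD, cut at about 3.6% in these data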;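 further: 0% = DAX-1 cells with DMSO and 100% = cells lacking DAX-1 with DMSO; higher inhibition means more luminescence from relief of DAX-1 repression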
# hcDAF12 agonist – H. contortus DAF-12 activation, primary screen. HEK293 hcDAF-12 lit1-tk-luc reporter, luminescence; 0% DMSO, 100% Δ7-dafachronic acid. activation, % at 6.8 µM. 370,000 tested, 1.4% active. AID 652067;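 active means activation above the mean of all tested compounds plus 3 SD, cut at about 5.5% in these data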;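 further: 100% = response to 3 µM Δ7-dafachronic acid high control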
# ssDAF-12 act – activators of S. stercoralis DAF-12 nuclear receptor; HEK293 ssDAF-12/GRIP1 lit1-tk-luc reporter, luminescence; % of 3 µM dafachronic acid response; activation, % at 6.8 µM; 370,000 tested, 1% active;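 active means activation above the mean over all tested compounds plus 3 SD, cut at about 0.9% in these data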;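 further: 0% = DMSO-only wells and 100% = 3 µM delta7-dafachronic acid wells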
# hgDAF-12 ag – hgDAF-12 agonism, primary luciferase screen; HEK293 GAL4-hgDAF12 UAS-luciferase reporter, agonist luminescence; normalized to butyrate control; activation, % at 6.8 µM; 370,000 tested, 1.8% active;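 active means activation above a cutoff set at the mean of all screened compounds plus 3 SD, cut at about 10% in these data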;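 further: 0% = DMSO wells and 100% = sodium butyrate wells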
# DAX1 inh-2 – NR0B1 (DAX1) inhibition; P51843; HEK293 Gal4-DAX1 luciferase reporter, luminescence; inhibition, % at 6.75 µM; 340,000 tested, 0.99% active; AID 504766;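 active means inhibition above the mean over all tested compounds plus 3 SD, cut at about 4.2% in these data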;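 further: 0% = DAX1-transfected cells with DMSO and 100% = empty-vector control cells with DMSO; inhibition shows as a rise in luminescence from relieved DAX1 repression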
# Target sequence (P51843 207-470 limits assumed): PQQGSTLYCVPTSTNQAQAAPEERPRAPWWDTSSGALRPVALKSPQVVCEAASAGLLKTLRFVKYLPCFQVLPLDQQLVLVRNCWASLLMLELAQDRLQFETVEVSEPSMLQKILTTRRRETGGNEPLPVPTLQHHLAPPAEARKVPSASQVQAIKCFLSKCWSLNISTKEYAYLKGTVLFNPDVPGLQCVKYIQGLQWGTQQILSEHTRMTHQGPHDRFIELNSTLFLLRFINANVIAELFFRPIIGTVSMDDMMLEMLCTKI
# Numbers without * were called inactive; / = no result given; ! = repeats disagree.
SMILES,DAX1 inh-1,hcDAF12 agonist,ssDAF-12 act,hgDAF-12 ag,DAX1 inh-2
O=c1c2ccccc2oc2ccc(Oc3ccccc3)cc12,2,3,0,9,5.1*
COc1ccc2nc(N)sc2c1,0,3,-1,5,1
O=S(=O)(c1ccccc1F)N1CCC(c2nc3ccccc3o2)CC1,1,2,-1,-2,/
CCCn1c2ccccc2c2cc(C(=O)O)ccc21,0,0,-1,2,2
C/C(=C\c1ccccc1)C(=O)NCCCn1ccnc1,0,2,-2,3,2
O=C(N[C@@H](Cc1cccnc1)C(=O)N1CCC[C@H]1C(=O)NCCc1ccccc1Cl)c1ccc(Cl)c(Cl)c1,0,1,-2,-1,/
CC(=O)O/C(=C\c1cn(C(C)=O)c2ccccc12)C(=O)O,1,4,0,-2,1
Cc1c(OCC(=O)N[C@@H](Cc2ccccc2)C(=O)O)ccc2c1oc(=O)c1ccccc12,0,0,-1,-2,4.5*
CC(C)CC1C(=O)N(Cc2cn(CCC3OCCCO3)nn2)CCS(=O)(=O)N1Cc1ccc(-c2ccc(Cl)nc2)cc1 (stereo unspecified),-2,-1,-1,1,5.1*
Cc1ccc(NC(=O)Cc2ccc(F)cc2)c(S(=O)(=O)N2CCOCC2)c1,-1,1,-2,-3,/
Cn1c(=O)[nH]c(=O)c2c1nc(Br)n2C/C=N/NC(=O)c1ccccc1,1,0,0,6,4.6*
O=C(CNC(=O)c1ccc(N2C(=O)c3ccccc3C2=O)cc1)OCC(=O)c1ccc(Cl)cc1,0,-1,1.7*,-1,-1
O=C(NC(=S)Nc1ccccc1Cl)c1cncc(C#Cc2ccccc2)c1,0,-1,-1,-1,4.4*
N/C(Cc1ccc(Cl)cc1Cl)=N\OC(=O)Cc1cccs1,0,3,-1,3,1
COc1ccc(NC(=O)C/C(C)=N/NC(=O)c2cnccn2)c(OC)c1,1,-2,0,3,1
Nc1c(C(=O)c2ccc(Cl)cc2)oc2ccccc12,1,5,1.8*,12*,0
Fc1ccc(N2CCN(c3nc(-c4ccco4)cc(C(F)(F)F)n3)CC2)cc1,0,2,-1,0,0
c1ccc2c(c1)COc1c3ncccc3nn1-2,2,2,0,13*,1
COC(=O)[C@@H]1C[C@@]2(c3ccccc3)c3ccccc3N(S(=O)(=O)c3ccccc3)[C@H]2N1C(=O)CNC1CCCCC1,0,-1,-1,1,/
Cc1c(C(=O)O)[nH]c2ccc([N+](=O)[O-])cc12,0,6.2*,-1,2,/
COc1ccccc1CNC(=O)N(CCc1c(C)[nH]c2ccccc12)Cc1cccs1,-2,2,-1,1,/
O=C(NCCN1C(=O)S/C(=C\c2cccnc2)C1=O)C1CC(=O)N(Cc2ccco2)C1 (stereo unspecified),0,4,1.2*,2,0
C=CC(=O)NC1CCCCN(C(C)C)C1=O (stereo unspecified),0,-1,-1,0,/
O=C(Nc1ccnn1C1CCN(Cc2c[nH]c3ccccc23)CC1)c1ccccc1,2,6.2*,-1,3,1
CCOC(=O)Cc1c(C)nc(SC)[nH]c1=O,0,0,-1,11*,0
SMILES,DAX1 inh-1,hcDAF12 agonist,ssDAF-12 act,hgDAF-12 ag,DAX1 inh-2
CC(=O)c1ccc(NC(=O)CN2c3cccc4cccc(c34)S2(=O)=O)cc1,-3,2,-1,4,6.0*
Cc1ccc(C)c(S(=O)(=O)NCC(=O)N2CCCC2)c1,1,2,-1,2,-1
CCCCCn1nc(C)c(/C=N/NC(=O)c2ccoc2C)c1C,3.6*,2,-1,13*,2
Cc1cc(N2CCNC[C@@H]2C)ccc1N1C[C@@H](C)O[C@@H](C)C1,-1,1,-1,1,/
CCN1CCN(C(=O)c2cc3c(s2)-c2c(C)cccc2OC3)CC1,/,/,/,/,5.9*
COc1ccc(C2CC(c3cccs3)=NN2S(C)(=O)=O)cc1 (stereo unspecified),1,2,-2,3,2
COC(=O)c1cc2c(c3c4ccccc4n(S(=O)(=O)c4ccc(OC)cc4)c13)C(=O)N(Cc1ccco1)C2,-2,0,-1,-2,/
O=C(NC1CC[C@@]23CCCN2C(=O)CCC[C@H]3C1)c1ccccc1 (stereo partly specified),/,-1,-1,0,/
CC(=O)Nc1cc2c(cc1Cl)-c1ccccc1C2O (stereo unspecified),-1,5.9*,0,3,2
Cc1cc(Oc2nc3c(C)cccn3c(=O)c2/C=C(\C#N)S(=O)(=O)c2ccccc2)ccc1Cl,1,6.2*,1,4,0
Cc1ccc(NC(=S)N(CCN2CCOCC2)Cc2cc3cc4c(cc3[nH]c2=O)OCO4)cc1,0,-2,-1,2,0
CCOC(=O)[C@@]12CN(C(=O)OC(C)(C)C)CC=C1N(Cc1ccc(OC)cc1)C(=O)[C@H]2CC(=O)N1CCSCC1,-1,0,-1,0,/
COc1ccc(-n2c(COc3ccc(C)cc3)nnc2SCC(=O)Nc2ccc(S(=O)(=O)Nc3cc(C)nc(C)n3)cc2)cc1,1,2,-2,0,/
CC(=O)Nc1cccc(OCC(=O)Nc2sccc2C(N)=O)c1,2,3,0,12*,2
COc1cc(S(=O)(=O)n2cnc3ccccc32)ccc1Br,0,-2,-1,-4,1
COc1ccc(CCNc2nc3ccccc3n3cnnc23)cc1OC,0,0,-1,-2,3
Cc1ccc2nc(-c3ccc(NS(=O)(=O)c4ccc(F)c(F)c4)cc3)sc2c1,5.8*,6.4*,1,17*,2
CCOC(=O)c1cnc(Nc2nc3ccccc3o2)nc1CSc1nnc(C)s1,0,0,-1,1,1
NC(=O)C1CCN(C2CC(=O)N(Cc3cccs3)C2=O)CC1 (stereo unspecified),0,0,1.2*,-1,2
Cc1nnc(NC(=O)C2=COCCO2)s1,2,1,-1,2,0
COCCNCC(=O)Nc1ccc(C)c(S(=O)(=O)N2CCCCC2)c1,1,0,-1,-2,4.3*
Cn1c(SCC2CCCO2)nnc1-c1ccncc1 (stereo unspecified),1,-1,-1,-2,0
O=C(c1cc([N+](=O)[O-])ccc1Cl)N1CCc2ccccc21,-1,1,0,3,0
O=C(CSc1nnc(SCc2ccccc2Cl)s1)N/N=C/c1c[nH]c2ccccc12,0,6.4*,0,0,-1
CC(=O)c1ccc(NC(=O)Nc2cccnc2)cc1,4.1*,1,0,5,0
Cc1ccc(C(=O)Nc2cnc3ccccn3c2=O)cc1,4.0*,2,-1,8,1
O=C(CC1NCCc2ccccc21)Nc1ccccc1 (stereo unspecified),2,5,0.9*,3,2
CCOc1ccc(-n2c(SCC(=O)Nc3ccc(S(=O)(=O)Nc4cc(C)nc(C)n4)cc3)nnc2-c2cccc(C)c2)cc1,-1,-3,-1,-3,/
